Test results from PubChem BioAssay (NCI).
This is part of a sample that, as a whole, favours compounds with a hit. Of some 83,000 tested, about 20% had one in any assay.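 Results are percent growth after 48 hours of single-concentration exposure. 100 means growth as in untreated cells, lower positive values show inhibition; negative values down to -100 show cell death.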 A number with no mark means an inactive call. Calls of active or inactive are those of the source. Rule for the calls: active = growth percent below 10; inactive = the rest.

What was measured:
Test in all cases: NCI-60 one-dose screen, 48 h (100 = growth as untreated, 0 = no growth, -100 = all killed)
Details in all cases: 10 µM unless noted
T-47D breast = test system: T-47D breast
MDA-MB-435 melanoma = test system: MDA-MB-435 melanoma
SW-620 colon = test system: SW-620 colon
MCF7 breast = test system: MCF7 breast
HCT-116 colon = test system: HCT-116 colon
HCC-2998 colon = test system: HCC-2998 colon
KM12 colon = test system: KM12 colon
BT-549 breast = test system: BT-549 breast

Compound	growth (T-47D breast)	growth (MDA-MB-435 melanoma)	growth (SW-620 colon)	growth (MCF7 breast)	growth (HCT-116 colon)	growth (HCC-2998 colon)	growth (KM12 colon)	growth (BT-549 breast) [%]
Clc1nc(-c2cccnc2)nc2sc3c(c12)CCCCCC3	95.4%	97.3%	106%	92.7%	97.1%	107%	116%	–
COc1cc(C2CC(c3c(C)[n+]([O-])c4ccccc4[n+]3[O-])=NN2)cc(OC)c1OC (stereo unspecified)	95.4%	95.6%	101%	91.8%	104%	76.1%	104%	–
O=C(N/N=C/c1c(Cl)cccc1Cl)c1ccccc1Nc1ccnc(C(F)(F)F)c1	51.8%	82.9%	86.3%	46%	64.9%	71.5%	74.7%	–
Cc1ccc2nc(SCn3nnc4ccccc4c3=O)[nH]c2c1	97%	101%	90.6%	87.2%	97.1%	95.5%	161%	–
CCC(c1ccc(OC)cc1)C(CC)c1ccc(OCC[N+](C)(C)C)cc1 (stereo unspecified)	62.7%	59.8%	70.6%	56.9%	89.6%	39.3%	49.4%	–
CCN1C(=S)N(CC)C2Nn3c(s/c(=C4\C(=O)N(C)c5ccccc54)c3=O)=NC21 (stereo unspecified)	–	-43.1% (active)	41.1%	29.8%	7.36% (active)	79%	27.4%	74.7
CC(=O)Nc1ccc(S(=O)(=O)NC(CCC(=O)Nc2ccc(Cl)cc2)C(=O)O)cc1 (stereo unspecified)	80.4%	85.2%	99.6%	84.8%	102%	103%	94.5%	–
CCOC(=O)C(Cc1ccccc1)n1c(O)c(C=Nc2ccc(C(=O)OCCN(CC)CC)cc2)sc1=O (stereo unspecified)	81.6%	90.1%	97.6%	74.5%	104%	108%	83.5%	–
COc1cccc(NC(=O)c2sc3nc4c(cc3c2N)CCCC4)c1	41.5%	-40.2% (active)	32.1%	13.2%	20.7%	24.4%	23.1%	–
CCOC(=O)c1ccccc1NC(c1ccccc1)c1ccc2cccnc2c1O (stereo unspecified)	–	39.4%	37.5%	16.1%	27.3%	51.8%	29.8%	17.9
c1ccn2nnnc2c1	–	99.5%	106%	93.1%	87.5%	91.6%	99.5%	67.2
O=C(NNC(=S)Nc1ccccc1)c1ccccn1	53.2%	48.4%	42.1%	27.2%	26.7%	40.6%	32.1%	–
N=C(N)c1ccc(-c2ccc(-c3ccc(Cl)cc3)o2)nc1	-75.4% (active)	-84.5% (active)	-93.4% (active)	-81.4% (active)	-84.4% (active)	-71.9% (active)	-93.4% (active)	–
O=C1C2=C(C(=O)c3c(O)ccc(O)c31)N(c1cccnc1)Cc1ccccc1O2	-28.4% (active)	-14.2% (active)	–	-18% (active)	-71% (active)	-31.2% (active)	-4.03% (active)	–
Cc1ccc(S(=O)(=O)OC2COCOC2C(OS(=O)(=O)c2ccc(C)cc2)C2OCOCC2OS(=O)(=O)c2ccc(C)cc2)cc1 (stereo unspecified)	–	108%	108%	103%	105%	113%	107%	98.2
Cc1cccc(NC(=O)c2sc3nc4c(cc3c2N)CCCC4)c1	53.5%	-22.9% (active)	36%	11.3%	22.3%	70.6%	22.9%	–
